Screening data from PubChem.
FBW7 act: human FBW7 E3 ligase activation, primary screen; Q969H0; AlphaScreen FBW7–phospho-cyclin E peptide binding, activator screen; normalized activity (activation), % at 26.1 µM; 650,000 tested, 0.13% active; AID 1259310; in the data active = normalized activity above about 1.9%;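 note: purified mutant Fbw7 with reduced substrate affinity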
MITF inh: human MITF inhibition, primary screen; O75030; inhibition, % at 2.6 µM; AlphaScreen MITF homodimerization, bead proximity signal; 650,000 tested, 0.91% active; AID 1259374; in the data active = inhibition above about 50%;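 note: 0% = vehicle wells with protein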
Target sequence (O75030 whole entry, looked up): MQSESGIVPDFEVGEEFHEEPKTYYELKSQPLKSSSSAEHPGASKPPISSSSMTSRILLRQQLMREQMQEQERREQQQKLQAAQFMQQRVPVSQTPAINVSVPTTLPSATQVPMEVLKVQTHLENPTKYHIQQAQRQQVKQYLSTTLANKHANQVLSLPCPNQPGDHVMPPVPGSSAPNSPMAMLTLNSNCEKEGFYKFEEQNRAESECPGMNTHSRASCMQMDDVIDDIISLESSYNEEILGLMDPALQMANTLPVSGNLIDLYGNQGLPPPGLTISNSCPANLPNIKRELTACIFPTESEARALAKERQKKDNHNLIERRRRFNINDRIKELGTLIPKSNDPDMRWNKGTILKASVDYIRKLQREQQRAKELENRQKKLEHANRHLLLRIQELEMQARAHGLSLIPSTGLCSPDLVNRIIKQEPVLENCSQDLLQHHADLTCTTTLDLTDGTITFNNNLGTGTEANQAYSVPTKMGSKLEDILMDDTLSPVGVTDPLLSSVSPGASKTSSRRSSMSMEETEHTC
TEAD-YAP inh: TEAD-YAP interaction inhibition. HEK-TIYL cells, TEAD-Gal4/YAP UAS-luciferase luminescence. inhibition, % at 9.12 µM. 640,000 tested, 1.4% active; in the data active = inhibition above about 32%;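 note: 0% = median of test compound wells and 100% = reference inhibitor wells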
GPR151 ag: activates the human receptor GPR151 | PathHunter beta-arrestin GPR151 cells, luminescence | Q8TDV0 | activation, % at 11.2 µM | 650,000 tested, 1% active; in the data active = activation above about 4.9%;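 note: 0% = median of compound wells and 100% = cells with positive control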
MITF inh conf: confirmation of human MITF inhibitors | shares compounds with MITF inh | 4,700 tested, 16% active | inhibition, % at 2.6 µM | AlphaScreen MITF homodimerization, biotin/His-MITF beads | AID 1259372;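 active = inhibition above a cutoff derived from the DMSO control wells, cut at about 28% in these data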;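 note: 0% = MITF dimer wells with DMSO only; inhibitors lower the bead chemiluminescence by keeping MITF from dimerizing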
AS interf DR: counter-screen: compounds optically interfering with AlphaScreen; shares compounds with MITF inh; AlphaScreen optical interference counterscreen, cell-free; IC50, µM; 480 tested, 6% active; AID 1259373; call rule not given here
AS interf ctr: counter-screen: compounds optically interfering with AlphaScreen; shares compounds with MITF inh; LysRS AlphaScreen counterscreen, signal interference, triplicate; inhibition, % at 2.6 µM; 4,700 tested, 7.6% active; AID 1259376;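 active = inhibition above a cutoff derived from the DMSO control wells, cut at about 30% in these data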
* marks the source's active call; other numbers are inactive results; nt = no result shown. Most compounds without a hit are left out; they make up all but 3.4% or so of the library.

SMILES	FBW7 act	MITF inh	TEAD-YAP inh	GPR151 ag	MITF inh conf	AS interf ctr	others
COc1cccc(/C=N/NS(=O)(=O)c2ccc(C)cc2)c1	0.0	77.1*	0.4	0.7	-3.4	-7.1
O=C(CSc1nnc2ccc(-c3ccc(F)cc3)nn12)NCCc1ccccc1	0.3	-0.8	-2.8	-1.5	nt	nt
O=[N+]([O-])c1nn(-c2cccc(Cl)c2)n(O)c1=NCc1ccccn1	-0.2	9.7	-2.3	-1.7	nt	nt
COc1ccc(CNCCSc2nccn2C)cc1	-0.1	70.3*	-6.3	0.5	12.5	14.6
CCOc1ccccc1CNc1nc2nc(C)c(C)c(=O)n2[nH]1	-0.1	10.2	-1.4	-0.2	nt	nt
O=C(Nc1nnc(-c2ccco2)o1)c1ccc([N+](=O)[O-])o1	0.0	55.1*	14.8	-1.4	7.9	15.2
O=C(C1CCN(Cc2ccccc2)CC1)N1CCN(C/C=C/c2ccccc2)CC1	0.1	59.6*	16.5	2.4	9.7	12.9
CC(=C/C(=O)O)/C=C/c1ccco1	-0.1	68.0*	-2.1	0.9	-25.3	-26.4
C=CCc1cc(OC)ccc1OCCCCn1ccnc1	0.0	78.1*	4.4	-1.5	8.7	10.5
O=C(NC(=S)NNC(=O)c1ccccc1O)c1cccs1	0.2	78.5*	9.9	0.9	26.2	100.3*
Cc1ccccc1CN1CCN(Cc2cccnc2)CC1	-0.2	84.3*	3.3	-0.6	3.5	23.6
Cc1cc(C)c2c(n1)nn1c(C)c(CCC(=O)NC3CCCCC3)c(C)nc21	0.7	3.3	6.6	-0.5	nt	nt
CC1CCC(N2CCN(Cc3ccc(Cl)cc3)CC2)CC1 (stereo unspecified)	-0.3	69.0*	-9.8	-1.1	10.8	17.4
O=C1NC(=S)NC(=O)C1=Cc1cc(Cl)ccc1OCc1ccc([N+](=O)[O-])cc1	0.0	-9.9	-30.8	1.2	nt	nt
COc1ccc(C(N)c2nccn2C)cc1OC (stereo unspecified)	-0.2	64.2*	-1.5	-1.0	25.6	61.4*
COc1cccc(C(=O)Nc2cc(-c3ccc(OC)nn3)ccc2C)c1	-0.1	6.2	6.3	-1.0	nt	nt
COc1ccc(C(=O)CC(=O)c2ccccc2O)cc1	-0.1	-2.0	-49.6	-1.9	nt	nt
Oc1ccc(-c2nc3cnccn3c2NCc2cccs2)cc1O	0.0	15.7	-9.6	-1.0	nt	nt
COc1ccc(S(=O)(=O)N2CCCN(Cc3ccccc3)CC2)cc1	0.1	16.9	3.9	-0.7	nt	nt
Cc1cc(-n2c(SCc3ccccc3C)nc3ccsc3c2=O)ccc1Cl	0.5	9.7	12.0	0.0	nt	nt
CSc1ccccc1C(=O)N1CCC(C2(C)NC(=O)N(Cc3ccncc3)C2=O)CC1 (stereo unspecified)	-0.2	7.4	8.2	-1.4	nt	nt
CC(=C/C(=O)O)/C=C/c1ccoc1	-0.7	75.0*	9.2	-0.4	56.9*	9.6	AS interf DR=>9.75
CCN1C(=O)/C(=C/c2ccccc2)N(C)C1=S	0.2	10.9	1.2	-0.5	nt	nt
O=C1N=C2N(CCN3CCOCC3)c3ccccc3N2/C1=C\c1ccc([N+](=O)[O-])cc1	0.0	11.9	10.7	-0.5	nt	nt
CCOC(=O)c1cnc(SCC(=O)Nc2ccc(N(C)C)cc2)nc1N	-0.1	-4.8	9.0	1.8	nt	nt
SMILES	FBW7 act	MITF inh	TEAD-YAP inh	GPR151 ag	MITF inh conf	AS interf ctr	others
CCOC(=O)C1(CCc2ccccc2)CCN(C(=O)CCn2cnnn2)CC1	0.0	60.8*	-22.6	2.4	-0.7	8.1
CC(C)CN(CC(C)C)S(=O)(=O)c1ccccc1[N+](=O)[O-]	-0.2	-3.9	-5.4	0.6	nt	nt
CC(=O)c1sc(NC(=O)c2ccoc2C)nc1C	0.3	20.7	-17.4	-8.7	nt	nt
C#CCN(C)C(=O)c1cnc2sc(C)cn2c1=O	-0.2	56.7*	-0.7	0.1	12.2	8.0
O=C(CC1Nc2ccccc2NC1=O)Nc1cccc(Cl)c1 (stereo unspecified)	-0.4	64.5*	4.1	0.6	1.8	-11.4
CCOC(=O)c1c(NC(=S)NCc2ccccc2)sc2c1CCCC2	-0.2	4.6	-2.0	-0.2	nt	nt
CCN1CCN(CCCOc2ccc(C)cc2I)CC1	-0.2	57.1*	-5.4	-0.5	6.0	15.6
